# ± gives the standard deviation of the averaged measurements.
# Assays:
# Assay in all cases: cell proliferation (confluence) relative to DMSO control; higher = less growth inhibition
# Settings in all cases: 5 uM; 6 d
# BT549 = test system: BT549
# Procedure, shortened: (§1)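 Plates with 384 wells were seeded with triple-negative breast cancer cell lines at 500 cells per well, and epigenetic chemical probes in DMSO were added once the cells had attached, at a final 5 μM for 6 d. Imaging used an IncuCyte ZOOM with a ×10 objective in phase-contrast, and analysis used Incucyte 2016 software. With four replicate wells per compound, confluence was normalised to wells holding DMSO alone.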
# CAL120 = test system: CAL120
# Procedure, shortened: as §1
# HCC1143 = test system: HCC1143
# Procedure, shortened: as §1
# HCC1395 = test system: HCC1395
# Procedure, shortened: as §1
# HCC153 = test system: HCC153
# Procedure, shortened: as §1
# HCC1806 = test system: HCC1806
# Procedure, shortened: as §1
# HCC38 = test system: HCC38
# Procedure, shortened: as §1
# HCC70 = test system: HCC70
# Procedure, shortened: as §1
# Hs578-T = test system: Hs578-T
# Procedure, shortened: as §1
# MB157 = test system: MB157
# Procedure, shortened: as §1
# SUM149-PT = test system: SUM149-PT
# Procedure, shortened: as §1
# SUM159-PT = test system: SUM159-PT
# Procedure, shortened: as §1
SMILES,cell proliferation (BT549) [%],cell proliferation (CAL120) [%],cell proliferation (HCC1143) [%],cell proliferation (HCC1395) [%],cell proliferation (HCC153) [%],cell proliferation (HCC1806) [%],cell proliferation (HCC38) [%],cell proliferation (HCC70) [%],cell proliferation (Hs578-T) [%],cell proliferation (MB157) [%],cell proliferation (SUM149-PT) [%],cell proliferation (SUM159-PT) [%]
CCn1cc(-c2cccc(C(F)(F)F)c2)c2sc(C(=N)NC3CCS(=O)(=O)CC3)cc2c1=O,99.17 ± 0.79,98.86 ± 0.38,98.69 ± 0.74,99.948 ± 0.021,44.8 ± 4,78.6 ± 12,98.94 ± 0.64,96.7 ± 3.6,99.5 ± 0.38,71.8 ± 6.5,23.9 ± 2.3,99.974 ± 0.019
CCCc1cc(C)[nH]c(=O)c1CNC(=O)c1cc(-c2ccc(N3CCN(C(C)C)CC3)nc2)cc2c1cnn2C(C)C,21 ± 7.7,85.5 ± 11,98.86 ± 0.59,99.88 ± 0.14,91.8 ± 4.8,92.4 ± 6.9,99.93 ± 0.072,80 ± 8.9,97 ± 2,46.2 ± 22,11.5 ± 5.8,99.997 ± 0.002
COc1cc2c(NC3CCN(C(C)C)CC3)nc(C3CCCCC3)nc2cc1OCCCN1CCCC1,99.51 ± 0.12,81.6 ± 8.8,98.93 ± 0.9,99.3 ± 0.76,89 ± 4.7,99.53 ± 0.2,99.86 ± 0.072,98.64 ± 0.65,98.1 ± 1.1,67.8 ± 16,91.8 ± 8.8,99.996 ± 0.0018
CCOC(=O)CCNc1cc(N2CCc3ccccc3CC2)nc(-c2cccnc2)n1,99.38 ± 0.4,94.6 ± 4.8,99.33 ± 0.49,99.887 ± 0.094,82.7 ± 3.2,99.75 ± 0.15,99.31 ± 0.31,98 ± 1.6,96.1 ± 2.3,96.1 ± 2.9,96 ± 3.5,99.982 ± 0.0074
COc1ccccc1S(=O)(=O)Nc1ccc2c(c1)CN(C)C(=O)N2,95.7 ± 1.4,50.1 ± 11,97.21 ± 0.84,98.12 ± 0.25,59.7 ± 1.8,38.5 ± 27,35.2 ± 7.6,81.7 ± 7.9,47.7 ± 1.6,50.9 ± 5.5,20.8 ± 3.4,97.92 ± 0.3
CN(C)[C@H]1CN(C2CCc3cccc(F)c32)C[C@@H]1c1ccc(N2CCN(S(C)(=O)=O)CC2)cc1 (some centres not stated),99.839 ± 0.071,91.9 ± 3.3,99.22 ± 0.33,99.91 ± 0.14,83.7 ± 2.5,99.14 ± 0.58,99.71 ± 0.21,82.3 ± 13,97.33 ± 0.62,91.6 ± 4.3,87.8 ± 10,99.996 ± 0.0017
COc1cc2c(cc1OCCCN1CCCC1)N=C(N)C21CCC1,99.32 ± 0.28,83.1 ± 6.3,95.6 ± 3.2,99.981 ± 0.027,80.7 ± 2.8,99.41 ± 0.36,98.89 ± 0.42,96.5 ± 3.6,92.3 ± 4.1,72.5 ± 12,78.6 ± 16,99.951 ± 0.031
COc1cc(-c2cn(C)c(=O)c3cnccc23)c(OC)cc1CN(C)C,99.729 ± 0.064,96.7 ± 2,96.9 ± 3.3,99.978 ± 0.01,55.9 ± 8.2,65.4 ± 6,99.64 ± 0.17,96.2 ± 2.6,98.52 ± 0.23,88.3 ± 10,74.4 ± 19,99.991 ± 0.0063
Cn1cc(CCn2cnc(-c3cnn(C)c3)c2-c2ccc(C#N)cc2)cn1,98.99 ± 0.43,97.56 ± 0.71,98.1 ± 2.2,99.977 ± 0.017,58.1 ± 13,76.7 ± 11,99.38 ± 0.67,85.1 ± 8.9,97.89 ± 0.77,62.6 ± 28,92.6 ± 3.4,99.988 ± 0.012
CCC(=O)N1CCOc2c(cc(-c3ccc(OC)c(OC)c3)cc2OC[C@H]2CCCN(C)C2)C1,98 ± 1.1,98.2 ± 1.5,99.31 ± 0.35,99.981 ± 0.0043,65.2 ± 5.7,79 ± 6.8,99.89 ± 0.02,92.5 ± 7.2,97.28 ± 0.62,94.2 ± 4.5,29.9 ± 7.1,99.985 ± 0.014
O=C(c1ccc(C(=O)N2CCC(N3CCCC3)CC2)c(Nc2ccccc2)c1)N1CCC(N2CCCC2)CC1,99.63 ± 0.2,95.4 ± 2.1,99.64 ± 0.16,99.874 ± 0.068,89.5 ± 3.3,99.832 ± 0.085,99.81 ± 0.17,99.24 ± 0.6,98.8 ± 0.39,99.13 ± 0.32,89.4 ± 9.2,99.998 ± 0.0015
Clc1cc2c(NC3CCCC3)nnc(-c3ccncc3)c2cc1Cl,99.863 ± 0.055,83.4 ± 7.1,99.1 ± 1.1,99.965 ± 0.029,87.7 ± 5.4,98.95 ± 0.87,99.63 ± 0.21,99.12 ± 0.58,97.48 ± 0.54,98.8 ± 1.5,64.6 ± 19,99.992 ± 0.0029
Cc1nnc2c3ccccc3c(N[C@@H](C)[C@H](c3ccccc3)N(C)C)nn12 [L-moses],98.1 ± 1.5,99.22 ± 0.67,97.14 ± 0.68,99.898 ± 0.059,60.8 ± 6,81.2 ± 6.2,99.61 ± 0.29,96.2 ± 2.5,87 ± 19,98.5 ± 1.9,75.8 ± 11,99.952 ± 0.041
Cc1cc(=O)n(C)c2cc(N3C(=O)CC[C@H](NS(=O)(=O)CC(C)C)[C@H]3c3ccc(Cl)cc3)ccc12,98.62 ± 0.82,98.85 ± 0.5,99.53 ± 0.27,99.99 ± 0.01,55.4 ± 11,81.7 ± 5.8,99.02 ± 0.89,85.8 ± 9.3,98.75 ± 0.26,71 ± 19,82.6 ± 16,99.951 ± 0.055
CCCOc1ccn2c(C(C)=O)cc(-c3ccccc3S(C)(=O)=O)c2c1,99.1 ± 0.35,99.03 ± 0.55,98.2 ± 1,99.968 ± 0.022,53 ± 5.5,81.9 ± 6.8,99.1 ± 0.59,92.2 ± 7.6,97.6 ± 0.9,76.8 ± 20,88.7 ± 8.8,99.983 ± 0.013
COc1c(C)cc(NC(=O)c2nn(Cc3ccc(F)cc3)c3c2CN(C(=O)c2ccc[nH]2)C[C@]3(C)C(N)=O)cc1C,95.2 ± 2.6,98.5 ± 1.5,97.72 ± 0.68,99.916 ± 0.05,56.1 ± 5.2,76.3 ± 3.2,99.26 ± 0.96,99.43 ± 0.33,98.56 ± 0.55,93.7 ± 9.7,75.6 ± 20,99.971 ± 0.051
